# Laboratory results reported in the antibiotic and cytotoxicity screens of Wong et al. (2023).
# About 500 (1.3%) of roughly 39,000 compounds were called active. The list comes from a sample in which actives are over-represented; it also holds similar structures and randomly drawn compounds.
# Test system: S. aureus RN4220
# Experiment: growth inhibition call (relative growth <= 0.2)
# Settings: 50 µM
row,SMILES,growth inhibition call
1,C[C@H]1CN([C@@H](C)CO)S(=O)(=O)c2ccc(C#Cc3cccnc3)cc2O[C@H]1CN(C)C(=O)CN(C)C,inactive
2,C[C@H]1CN([C@@H](C)CO)C(=O)c2cc(NC(=O)Nc3cccc4ccccc34)ccc2O[C@H]1CN(C)C(=O)Nc1ccccc1,inactive
3,COc1ccc(NC(=O)N(C)C[C@H]2Oc3ccc(NC(=O)Cn4cnnn4)cc3C(=O)N([C@H](C)CO)C[C@@H]2C)cc1,inactive
4,C[C@@H]1CN([C@H](C)CO)C(=O)c2cccc(NS(C)(=O)=O)c2O[C@H]1CN(C)Cc1ccc(C(=O)O)cc1,inactive
5,CCCNC(=O)N1[C@@H]2c3cccc(=O)n3C[C@H]1[C@H](CO)[C@H]2C(=O)NCC(F)(F)F,inactive
6,C[C@H](O)C#Cc1ccc2c(c1)O[C@H](CN(C)C(=O)c1ccccc1)[C@H](C)CN([C@H](C)CO)S2(=O)=O,inactive
7,CO[C@H](CN(C)S(=O)(=O)c1ccc(Cl)cc1)[C@@H](C)CN([C@H](C)CO)S(=O)(=O)c1cccc(Cl)c1,inactive
8,CO[C@@H]1CN(C)C(=O)c2cc(NC(=O)C3CC3)ccc2OC[C@H](C)N(C(=O)CN2CCOCC2)C[C@H]1C,inactive
9,O=C(C[C@@H]1CC[C@@H]2[C@H](COC[C@@H](O)CN2C(=O)Nc2cccc(F)c2)O1)NCCCN1CCOCC1,inactive
10,C[C@@H]1CN([C@H](C)CO)C(=O)c2cccc(NS(C)(=O)=O)c2O[C@H]1CN(C)C(=O)Nc1ccc(C(F)(F)F)cc1,inactive
11,COc1ccc2c3c([nH]c2c1)[C@@H](CO)N(Cc1ccc(cc1)Cl)C[C@]13CN(CCc2ccccc2)C1,active
12,Nc1nnc(CC(=O)N2CCCCC2)o1,inactive
13,CC(C)C[C@H]1NC(=O)[C@@H](CCCN)NC(=O)[C@H](C(C)C)NC(=O)[C@H]2CCCN2C(=O)[C@@H](Cc2ccccc2)NC(=O)[C@@H](CC(C)C)NC(=O)[C@@H](CCCN)NC(=O)[C@H](C(C)C)NC(=O)[C@H]2CCCN2C(=O)[C@@H](Cc2ccccc2)NC1=O,inactive
14,COCCn1c(=NN)[nH]c2ccsc2c1=O,inactive
15,C[C@@H]1O[C@@H](O[C@H]2[C@@H](Oc3cc(O)c4c(c3)O[C@H](c3ccc(O)cc3)CC4=O)O[C@H](CO)[C@@H](O)[C@@H]2O)[C@H](O)[C@H](O)[C@H]1O,inactive
16,C[C@H]1CN([C@@H](C)CO)C(=O)c2cccc(NS(C)(=O)=O)c2O[C@@H]1CN(C)C(=O)Nc1ccc2c(c1)OCO2,inactive
17,C[C@@H]1CCCCO[C@H](CN(C)Cc2ccc(C(F)(F)F)cc2)[C@@H](C)CN([C@@H](C)CO)C(=O)c2cc(NS(=O)(=O)c3cn(C)cn3)ccc2O1,inactive
18,Cc1ccccc1C(OCCN(C)C)c1ccccc1.O=C(O)CC(O)(CC(=O)O)C(=O)O (stereo unspecified),inactive
19,CCn1cnc2c(=O)[nH][nH]c(=O)c21,inactive
20,C[C@H]1CN([C@@H](C)CO)C(=O)c2cccc(NC(=O)Nc3ccc(C(F)(F)F)cc3)c2O[C@H]1CN(C)C(=O)Nc1ccc(F)cc1,inactive
21,Cc1noc(C)c1NC(=O)Nc1cccc2c1O[C@H](CN(C)Cc1ccc(C(=O)Nc3ccccc3N)cc1)[C@H](C)CN([C@@H](C)CO)C2=O,inactive
22,Cn1cnc(CCNC(=O)C[C@@H]2CC[C@H]3[C@@H](COC[C@@H](O)CN3C(=O)Nc3ccc(C(F)(F)F)cc3)O2)c1,active
23,C[C@@H](O)COC[C@H]1O[C@@H]2O[C@H]3[C@H](O)[C@@H](O)[C@@H](O[C@H]4[C@H](O)[C@@H](O)[C@@H](O[C@H]5[C@H](O)[C@@H](O)[C@@H](O[C@H]6[C@H](O)[C@@H](O)[C@@H](O[C@H]7[C@H](O)[C@@H](O)[C@@H](O[C@H]8[C@H](O)[C@@H](O)[C@@H](O[C@H]1[C@H](O)[C@H]2O)O[C@@H]8COC[C@@H](C)O)O[C@@H]7COC[C@@H](C)O)O[C@@H]6COC[C@@H](C)O)O[C@@H]5COC[C@@H](C)O)O[C@@H]4COC[C@@H](C)O)O[C@@H]3COC[C@@H](C)O,inactive

row,SMILES,growth inhibition call
1,Nc1ccc(Oc2ccc3ccccc3c2Cl)c(Cl)c1,active
2,C[C@@H]1CN([C@H](C)CO)S(=O)(=O)c2ccc(C#Cc3ccccc3)cc2O[C@H]1CN(C)C(=O)CN(C)C,inactive
3,C[C@@H]1CN([C@@H](C)CO)C(=O)Cc2cc(NC(=O)Nc3ccc(F)cc3)ccc2O[C@@H]1CN(C)Cc1ccc(C(=O)Nc2ccccc2N)cc1,inactive
4,Cc1ccc(CN)cc1Cl,inactive
5,Cc1ccc(S(=O)(=O)N(C)C[C@H]2OCCCC[C@@H](C)Oc3ccc(NC(=O)c4ccccc4)cc3C(=O)N([C@@H](C)CO)C[C@@H]2C)cc1,inactive
6,Cc1ccc(S(=O)(=O)N(C)C[C@H]2Oc3ccc(NC(=O)NC(C)C)cc3CC(=O)N([C@H](C)CO)C[C@H]2C)cc1,inactive
7,O=C(NC1CCN(CCCCC2(C(=O)NCC(F)(F)F)c3ccccc3-c3ccccc32)CC1)c1ccccc1-c1ccc(C(F)(F)F)cc1,active
8,C[C@H]1CN([C@@H](C)CO)C(=O)c2cccc(NS(C)(=O)=O)c2O[C@@H]1CN(C)C(=O)Nc1ccc(C(F)(F)F)cc1,inactive
9,C[C@H](CO)N1C[C@H](C)[C@@H](CN(C)C(=O)Nc2ccc(C(F)(F)F)cc2)Oc2c(NS(C)(=O)=O)cccc2C1=O,inactive
10,CCCCc1oc2ccc(NS(C)(=O)=O)cc2c1C(=O)c1ccc(OCCCN(CCCC)CCCC)cc1,active
11,C[C@H](O)C#Cc1ccc2c(c1)O[C@H](CN(C)C(=O)c1ccccc1)[C@@H](C)CN([C@H](C)CO)S2(=O)=O,inactive
12,O=C(CCCCCNC(=O)OCc1ccc(CO[C@H]2C[C@@H](C3CCCCC3)C=C(C(=O)N3CCN(Cc4ccc5c(c4)OCO5)CC3)O2)cc1)NO,inactive
13,CN[C@H](CC(C)C)C(=O)N[C@H]1C(=O)N[C@@H](CC(N)=O)C(=O)N[C@H]2C(=O)N[C@H]3C(=O)N[C@H](C(=O)N[C@H](C(=O)O)c4cc(O)cc(O)c4-c4cc3ccc4O)[C@H](O)c3ccc(c(Cl)c3)Oc3cc2cc(c3O[C@@H]2O[C@H](CO)[C@@H](O)[C@H](O)[C@H]2O[C@H]2C[C@](C)(N)[C@H](O)[C@H](C)O2)Oc2ccc(cc2Cl)[C@H]1O,active
14,C[C@@H]1CN([C@H](C)CO)C(=O)c2cc(NC(=O)Nc3cccc4ccccc34)ccc2O[C@H]1CN(C)S(=O)(=O)c1cccs1,inactive
15,C[C@@H]1CN([C@@H](C)CO)C(=O)c2cc(NC(=O)C3CCCCC3)ccc2O[C@@H](C)CCCCO[C@H]1CN(C)C(=O)c1ccccc1,inactive
16,O=C(O)c1ccccc1-c1c2cc(I)c(=O)c(I)c-2oc2c(I)c(O)c(I)cc12,active
17,COc1nc(N)nc2c1ncn2[C@@H]1O[C@H](CO)[C@@H](O)[C@@H]1O,inactive
18,CN(C)CCOc1ccc(C(=C(CCCl)c2ccccc2)c2ccccc2)cc1.O=C(O)CC(O)(CC(=O)O)C(=O)O,active
19,COc1cccc(C#Cc2cnc3c(c2)C(=O)N([C@@H](C)CO)C[C@@H](C)[C@@H](CN(C)C(=O)C2CCOCC2)O3)c1,inactive
20,C[C@@H]1CN([C@@H](C)CO)C(=O)c2cccc(NC(=O)C3CCOCC3)c2O[C@@H]1CN(C)Cc1ccncc1,inactive
21,C[C@@H]1CCCCO[C@H](CN(C)C(=O)Cc2ccccc2)[C@@H](C)CN([C@@H](C)CO)C(=O)c2cc(NC(=O)C3CCCCC3)ccc2O1,inactive
22,CC1CC2C(C(O)CC3(C)C2CCC3(O)C(=O)COC(=O)CCC(=O)[O-])C2(C)C=CC(=O)C=C12.[Na+] (stereo unspecified),inactive
23,Cc1cc(C(=O)Nc2cccc3c2O[C@H](CN(C)Cc2ccc4c(c2)OCO4)[C@H](C)CN([C@@H](C)CO)C3=O)n(C)n1,inactive
